Results from PubChem BioAssay (NCI).
The panel holds about 83,000 compounds, 20% with a hit somewhere; the sample as a whole holds those more often.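 Plates (96-well) were seeded with cells, treated with compound at one concentration, and incubated for 48 hours before percent growth was determined.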 A number with no mark means an inactive call. Activity calls are given as the source filed them. How the source made its calls: active means growth percent below 10; inactive means the rest.

These compounds were tested on BT-549 breast (assay: NCI-60 one-dose screen, 48 h (100 = growth as untreated, 0 = no growth, -100 = all killed)). Conditions: 10 µM unless noted.
With `CCCCSC1=C(Cl)CN(c2ccc(Cl)cc2)C1=O` the growth was 112%.
In the case of `CN(C)CCCOc1ccc(C(=C(c2ccccc2)C2CCCC2)c2ccc(OCCCN(C)C)cc2)cc1`, the growth is reported as -83.3% (active).
For `CN1CCN(c2ccc(Nc3nc(NCCCNS(=O)(=O)c4cccc5ccccc45)c4sccc4n3)cc2)CC1`, the growth was -87.3% (active).
`CCN(CC)c1ccc(/C=N/NC(=O)c2ccc(S(N)(=O)=O)cc2)cc1` was tested, and the growth was 26.3%.
In the case of `C#C[C@]1(O)CC[C@H]2[C@@H]3CC=C4c5sc(Nc6cc(C)cc(C)c6)nc5CC[C@]4(C)[C@H]3CC[C@@]21C`, the growth is reported as -4.65% (active).
With `CN(C)c1ccc(-c2cc(-c3c[nH]c4ccccc34)nc(N)c2C#N)cc1` the growth was 27.8%.
For `C#C[C@]1(O)CC[C@H]2[C@@H]3CC=C4c5sc(Nc6cc(Cl)ccc6OC)nc5CC[C@]4(C)[C@H]3CC[C@@]21C`, the growth was 3.68% (active).
For `Cc1cc(=O)[nH]c(O)c1C#N`, the growth was 113%.
With `Cc1ccc(C(=O)CSc2nc3ccccc3c(=O)n2C)cc1` the growth was 96.1%.
With `O=C(NCCNc1cc(-c2cn(-c3ccccc3)nc2-c2cccc(O)c2)ccn1)Nc1cc(C(F)(F)F)cc(C(F)(F)F)c1` the growth was 99.4%.
In the case of `N/C(=N\C(N)=N\c1nc2ccccc2s1)c1ccc(Cl)cc1`, the growth is reported as 94.4%.
`C#CCN(C)CCCOc1ccc(NCc2ccc(/C=C/C(=O)NO)cc2)cc1Cl` showed a growth of 18.8%.
`C#CCOc1ccccc1/C=N/Nc1nc(-c2ccc(Cl)cc2)cs1` showed a growth of 128%.
For `O=S(=O)(NCCCNc1nccc(-c2[nH]c(-c3ccccc3)nc2-c2ccc(F)c(O)c2)n1)c1cccc(F)c1`, the growth was 96.4%.
In the case of `O=C(CSc1nc2ccccc2c(=O)n1CCc1ccccc1)Nc1ccc(S(=O)(=O)Nc2ccc(Cl)nn2)cc1`, the growth is reported as 98.9%.
`Nc1nc(=O)n([C@H]2C[C@H](O)[C@@H](CO)O2)cc1C=O` gave a growth of 116%.
`O=C(Nc1ccc(Cl)c(C(F)(F)F)c1)Nc1ccc2c(ccn2C(=O)c2cccc(F)c2)c1` gave a growth of 53.3%.
For `CCN1CCN(c2ccc(NC(=O)Nc3ccc4c(ccn4-c4ccnc(C(=O)NC)c4)c3)cc2C(F)(F)F)CC1`, the growth was 73.6%.
`O=C(CCCCCCN1CC(=O)N2[C@@H](c3ccccc3Br)c3[nH]c4ccccc4c3C[C@H]2C1=O)NO` showed a growth of 87.1%.
`COc1ccc2[nH]cc(-c3nc(N)nnc3-c3cn(C)c4ccc(Br)cc34)c2c1` showed a growth of 39.6%.
Compound `C#Cc1nc(/C=C\CCCCCCC(=O)NO)cs1` has a growth of 87.5%.
With `CC(=O)OC[C@]12CC[C@@H](C(=O)/C=C/c3cccnc3)[C@@H]1[C@H]1CC[C@@H]3[C@@]4(C)CC[C@H](OC(C)=O)C(C)(C)[C@@H]4CC[C@@]3(C)[C@]1(C)CC2` the growth was -12.6% (active).
With `C[C@@H]1OCC2(CCN(c3cnc(C(=O)Nc4cc(F)cc5cccnc45)cn3)CC2)[C@@H]1N` the growth was 90.1%.
With `CC1=C(C)C(=O)C(Nc2ccc(C)c(C)c2)=C(Br)C1=O` the growth was 100%.
Compound `Cc1ccccc1Nc1nc(SC(C)C)nc(-c2ccccc2)c1C#N` has a growth of 97.1%.
`O=C1c2ccccc2C23C(=C(c4cncnc4)c4ccccc42)CCCN13` (stereo not drawn) showed a growth of 120%.
With `CC1=C(C)C(=O)C(Nc2cccc(C(=O)OC(C)(C)C)c2)=C(Cl)C1=O` the growth was 106%.
`CC(=O)Nc1cc(N2CCOCC2)c2nc(NC(=O)c3[nH]c(C)c(Cl)c3Cl)sc2c1` was tested, and the growth was 74.1%.

These compounds were tested on MDA-MB-435 melanoma in the same assay as above. Conditions: 10 µM unless noted.
With `CCOc1cccc(/C(N)=N/C(N)=N/c2nc3ccccc3s2)c1` the growth was 99.9%.
In the case of `Cc1ccc2c(n1)C(=O)C(Cl)=C(Nc1cc(C(F)(F)F)cc(C(F)(F)F)c1)C2=O`, the growth is reported as 93.8%.
Work on `CC(C)(C)OC(=O)NCc1ccc(CNc2c([N+](=O)[O-])cnc3ccccc23)cc1` yielded a growth of 56.4%.
`C#CCOc1cccc(-c2nc(N)nc(Nc3ccccc3SSc3ccccc3Nc3nc(N)nc(-c4cccc(OCC#C)c4)n3)n2)c1` showed a growth of 72.7%.
Work on `CN1CCN(c2ccc(Nc3nc(NCCNS(=O)(=O)c4ccccc4)c4sccc4n3)cc2)CC1` yielded a growth of 105%.
For `C=C(C=O)[C@@H]1CC[C@]2(C(=O)O)CC[C@]3(C)C(CC[C@@H]4[C@@](C)(CCC#N)[C@H](C(=C)C=O)CC[C@]43C)[C@@H]12` (stereo partly drawn), the growth was -9.89% (active).
`O=C(CSc1nc2ccccc2c(=O)n1-c1ccccc1)N/N=C/c1ccc(Oc2ccc(Br)cc2)cc1` was tested, and the growth was 80.8%.
`CC(C)C(/C=C/c1[nH]ncc1-c1cc(Cl)ccc1O)N1CCOCC1` (stereo not drawn) gave a growth of 95.8%.
For `N#Cc1c(-c2cccs2)cc(-c2cnccn2)nc1SCC(=O)N/N=C/c1ccc(Cl)cc1`, the growth was 103%.
In the case of `CN1CCN(c2ccc(Nc3nc(NCCCNS(=O)(=O)c4ccc(Cl)cc4)c4sccc4n3)cc2)CC1`, the growth is reported as 7.33% (active).
For `O=C1[C@@H]2Cc3c([nH]c4ccccc34)[C@H](c3ccc(Br)cc3)N2C(=O)CN1C1CCN(Cc2c(Cl)cccc2Cl)CC1`, the growth was 100%.
Compound `COc1ccc(NC(=O)CCCCCCNC(=O)C(O)(O)C(F)(F)F)cc1` has a growth of 38.8%.
Work on `CCCCSC1=C(Cl)CN(c2ccc(Cl)cc2)C1=O` yielded a growth of 107%.
For `CN(C)CCCOc1ccc(C(=C(c2ccccc2)C2CCCC2)c2ccc(OCCCN(C)C)cc2)cc1`, the growth was -62.8% (active).
`CN1CCN(c2ccc(Nc3nc(NCCCNS(=O)(=O)c4cccc5ccccc45)c4sccc4n3)cc2)CC1` was tested, and the growth was -73% (active).
For `CCN(CC)c1ccc(/C=N/NC(=O)c2ccc(S(N)(=O)=O)cc2)cc1`, the growth was 33%.
For `C#C[C@]1(O)CC[C@H]2[C@@H]3CC=C4c5sc(Nc6cc(C)cc(C)c6)nc5CC[C@]4(C)[C@H]3CC[C@@]21C`, the growth was 20.7%.
In the case of `CN(C)c1ccc(-c2cc(-c3c[nH]c4ccccc34)nc(N)c2C#N)cc1`, the growth is reported as 13.6%.
In the case of `C#C[C@]1(O)CC[C@H]2[C@@H]3CC=C4c5sc(Nc6cc(Cl)ccc6OC)nc5CC[C@]4(C)[C@H]3CC[C@@]21C`, the growth is reported as -0.171% (active).
`Cc1cc(=O)[nH]c(O)c1C#N` gave a growth of 105%.
With `Cc1ccc(C(=O)CSc2nc3ccccc3c(=O)n2C)cc1` the growth was 100%.
For `O=C(NCCNc1cc(-c2cn(-c3ccccc3)nc2-c2cccc(O)c2)ccn1)Nc1cc(C(F)(F)F)cc(C(F)(F)F)c1`, the growth was 98.4%.
`N/C(=N\C(N)=N\c1nc2ccccc2s1)c1ccc(Cl)cc1` showed a growth of 96.3%.
With `C#CCN(C)CCCOc1ccc(NCc2ccc(/C=C/C(=O)NO)cc2)cc1Cl` the growth was -25.3% (active).
`C#CCOc1ccccc1/C=N/Nc1nc(-c2ccc(Cl)cc2)cs1` showed a growth of 104%.
`O=S(=O)(NCCCNc1nccc(-c2[nH]c(-c3ccccc3)nc2-c2ccc(F)c(O)c2)n1)c1cccc(F)c1` gave a growth of 38%.
`O=C(CSc1nc2ccccc2c(=O)n1CCc1ccccc1)Nc1ccc(S(=O)(=O)Nc2ccc(Cl)nn2)cc1` gave a growth of 99.8%.
With `Nc1nc(=O)n([C@H]2C[C@H](O)[C@@H](CO)O2)cc1C=O` the growth was 110%.
`O=C(Nc1ccc(Cl)c(C(F)(F)F)c1)Nc1ccc2c(ccn2C(=O)c2cccc(F)c2)c1` showed a growth of 34.6%.
Compound `CCN1CCN(c2ccc(NC(=O)Nc3ccc4c(ccn4-c4ccnc(C(=O)NC)c4)c3)cc2C(F)(F)F)CC1` has a growth of 70.4%.
In the case of `O=C(CCCCCCN1CC(=O)N2[C@@H](c3ccccc3Br)c3[nH]c4ccccc4c3C[C@H]2C1=O)NO`, the growth is reported as 27.8%.
For `COc1ccc2[nH]cc(-c3nc(N)nnc3-c3cn(C)c4ccc(Br)cc34)c2c1`, the growth was -8.23% (active).
With `C#Cc1nc(/C=C\CCCCCCC(=O)NO)cs1` the growth was 45.9%.
In the case of `CC(=O)OC[C@]12CC[C@@H](C(=O)/C=C/c3cccnc3)[C@@H]1[C@H]1CC[C@@H]3[C@@]4(C)CC[C@H](OC(C)=O)C(C)(C)[C@@H]4CC[C@@]3(C)[C@]1(C)CC2`, the growth is reported as -1.17% (active).
Compound `C[C@@H]1OCC2(CCN(c3cnc(C(=O)Nc4cc(F)cc5cccnc45)cn3)CC2)[C@@H]1N` has a growth of 82.9%.
Work on `CC1=C(C)C(=O)C(Nc2ccc(C)c(C)c2)=C(Br)C1=O` yielded a growth of 103%.
`Cc1ccccc1Nc1nc(SC(C)C)nc(-c2ccccc2)c1C#N` showed a growth of 44.9%.
For `O=C1c2ccccc2C23C(=C(c4cncnc4)c4ccccc42)CCCN13` (stereo not drawn), the growth was 94.6%.
For `CC1=C(C)C(=O)C(Nc2cccc(C(=O)OC(C)(C)C)c2)=C(Cl)C1=O`, the growth was 103%.
For `CC(=O)Nc1cc(N2CCOCC2)c2nc(NC(=O)c3[nH]c(C)c(Cl)c3Cl)sc2c1`, the growth was 59%.
